According to PubChem BioAssay AID2634 (National Center for Advancing Translational Sciences (NCATS), 2010):
Inconclusive results are not listed. A number with no mark means an inactive call. Active and inactive are the calls of the source.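 The calls were made as follows: active = compounds whose potency, the dose giving half inhibition, is below 20 µM; inconclusive = compounds meeting neither the active nor the inactive rule; inactive = potency over 20 µM or below 50% inhibition when unfitted.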

target: Integrin alpha-IIb (Homo sapiens) (UniProt P08514); assay: Platelet Adhesion Secondary Assay for Inhibitors of Platelet Integrin alphallb-beta3; conditions: human platelet adhesion to fibrinogen, calcein fluorescence; inhibition: at 30 µM, hits give high values
Excerpt: NIH Molecular Libraries Probe Production Network [MLPCN] NIH Chemical Genomics Center [NCGC] MLPCN Grant: 1 R03 MH083257-01 Assay Provider: Barry Coller, Rockefeller University NCGC Assay Overview: The alphaIIbbeta3 receptor plays a vital role in hemostasis and thrombosis, where receptor deficiency causes the hemorrhagic disorder, Glanzmann thrombasthenia, and uncontrolled receptor activation causes thrombosis and blood vessel occlusion. Small molecule inhibitors of alphaIIbbeta3, tirofiban and eptifibatide, have undesirable side effects thought to arise from conformational changes in alphaIIbbeta3. These changes transiently activate the receptor to cause spontaneous platelet aggregation and thrombus formation. […] This secondary assay measures the binding of human plates to fibrinogen, an extracellular matrix protein (Blue et al., 2008). Platelets were loaded with a fluorescent dye, calcein, and added to fibrinogen-coated plates. Following incubation, unbound platelets were removed by washing and bound platelets were detected by measuring fluorescence intensity. Inhibitors of alphaIIbbeta3 block platelet binding to fibrinogen and result in a decrease in fluorescence intensity.
NCGC Assay Protocol Summary: Human fibrinogen (50 ug/mL) in Tris/saline (100 mM NaCl, 50 mM Tris/HCl, pH 7.4; American Diagnostica, Stamford, CT) was added to black, clear-bottom, untreated polystyrene, nonsterile 384-well microtiter plate wells (Corning no. 3711; Acton, MA) using a peristaltic microplate dispenser (WellMate; Matrix, Hudson, NH). After incubating at 22 C for 1 hour, plates were washed 4 times with Tris/saline using an automated plate washer (ELX405; Bio-Tek, Winooski, VT), and wells were then blocked with HBMT (138 mM NaCl, 12 mM NaHCO3, 10 mM HEPES, 2.7 mM KCl, 0.4 mM NaH2PO4, 0.1% glucose, 0.35% BSA, pH 7.4) for at least 1 hour. After 2 additional washes, 15 uL HBMT was allowed to remain in each well. Compounds were added to the wells with a liquid handling robot (MiniTrak V; PerkinElmer, Wellesley, MA) using a pin tool (VP Scientific, San Diego, CA) that added 0.1 uL compound in DMSO. Fifteen microliters 5E11/L calcein-labeled platelets were then added (2.5E11/L final concentration). After 1 hour of adhesion, wells were washed 4 times with HBMT-CaCl2/MgCl2 and the plates were read by an Envision (Perkin Elmer) to detect calcein fluorescence (490 nm excitation and 515 nm emission). Positive controls consisted of wells containing platelets without compounds. Negative controls were wells containing platelets and known inhibitors of alphaIIbbeta3, including mAbs 7E3 and 10E5, and EDTA. Reference Blue R, Murcia M, Karan C, Jirouskova M, and Coller BS. Application of high-throughput screening to identify a novel alphaIIb-specific small- molecule inhibitor of alphaIIbbeta3-mediated platelet interaction with fibrinogen. Blood. 2008, 111(3):1248-56

Chain of Integrin alpha-IIb (Homo sapiens) (P08514 whole entry, looked up): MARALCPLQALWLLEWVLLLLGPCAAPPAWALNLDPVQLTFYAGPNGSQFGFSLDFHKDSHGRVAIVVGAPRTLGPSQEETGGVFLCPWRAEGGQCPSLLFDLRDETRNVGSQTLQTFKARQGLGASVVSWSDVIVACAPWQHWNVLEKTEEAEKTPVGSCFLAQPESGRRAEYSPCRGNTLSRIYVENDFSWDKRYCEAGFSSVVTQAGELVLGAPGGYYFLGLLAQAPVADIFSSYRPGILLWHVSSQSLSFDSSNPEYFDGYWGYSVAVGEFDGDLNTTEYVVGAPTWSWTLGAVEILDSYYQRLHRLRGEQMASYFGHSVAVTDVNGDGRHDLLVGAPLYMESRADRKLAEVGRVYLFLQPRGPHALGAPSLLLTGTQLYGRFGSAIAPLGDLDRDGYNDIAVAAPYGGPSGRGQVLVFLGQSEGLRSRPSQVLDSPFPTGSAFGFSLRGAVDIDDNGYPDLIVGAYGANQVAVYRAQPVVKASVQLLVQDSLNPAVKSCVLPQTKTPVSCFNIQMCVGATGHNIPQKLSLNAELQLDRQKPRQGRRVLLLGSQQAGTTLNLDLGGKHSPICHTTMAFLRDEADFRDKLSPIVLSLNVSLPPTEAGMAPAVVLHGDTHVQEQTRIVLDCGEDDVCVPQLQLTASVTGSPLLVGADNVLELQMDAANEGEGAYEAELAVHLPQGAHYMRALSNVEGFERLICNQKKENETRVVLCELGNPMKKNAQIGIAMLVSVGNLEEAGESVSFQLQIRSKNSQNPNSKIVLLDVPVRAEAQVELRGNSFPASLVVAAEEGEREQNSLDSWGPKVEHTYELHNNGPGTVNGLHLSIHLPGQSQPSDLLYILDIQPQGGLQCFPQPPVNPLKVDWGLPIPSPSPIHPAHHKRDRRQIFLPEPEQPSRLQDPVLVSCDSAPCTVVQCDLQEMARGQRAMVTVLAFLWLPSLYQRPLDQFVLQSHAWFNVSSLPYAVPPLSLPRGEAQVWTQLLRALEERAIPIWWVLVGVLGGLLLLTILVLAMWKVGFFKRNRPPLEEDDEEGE

SMILES	Potency	inhibition [%]
C[C@H](N)C(=O)Nc1cccc(-c2nn3c(=O)cc(N4CCNCC4)nc3s2)c1	8200 nM (active)	
NCC(=O)Nc1cccc(-c2nn3c(=O)cc(N4CCNCC4)nc3s2)c1	1100 nM (active)	
CC(C)(C)c1nn2c(=O)cc(N3CCNCC3)nc2s1		21
CCc1nn2c(=O)cc(N3C(C)CNCC3C)nc2s1 (stereo not given)		27
O=C(O)c1cc(-c2cccc(-c3nn4c(=O)cc(N5CCNCC5)nc4s3)c2)cs1	2400 nM (active)	
CCc1nn2c(=O)cc(NC3CNC3)nc2s1		23
CCc1nn2c(=O)cc(-c3ccncc3)nc2s1		25
Nc1ncc(-c2cccc(-c3nn4c(=O)cc(N5CCNCC5)nc4s3)c2)cn1	3500 nM (active)	
O=C(O)c1cccc(-c2cccc(-c3nn4c(=O)cc(N5CCNCC5)nc4s3)c2)c1	460 nM (active)	
CNCC(=O)Nc1cccc(-c2nn3c(=O)cc(N4CCNCC4)nc3s2)c1		24
COCc1nn2c(=O)cc(N3CCNCC3)nc2s1		18
O=C(O)c1ccc(-c2nn3c(=O)cc(N4CCNCC4)nc3s2)cc1		48
NC(=O)c1ccc(-c2cccc(-c3nn4c(=O)cc(N5CCNCC5)nc4s3)c2)cc1	855 nM (active)	
Cc1noc(C)c1-c1cccc(-c2nn3c(=O)cc(N4CCNCC4)nc3s2)c1		26
O=C(Nc1cccc(-c2nn3c(=O)cc(N4CCNCC4)nc3s2)c1)c1ccon1		32
